Measurements from PubChem BioAssay AID720597 (Broad Institute, 2013).
Measured potencies and affinities stand elsewhere. Active and inactive are the calls of the source.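 Rule for the calls: active = fitted half-maximal dose no more than twice the top valid tested dose, for compounds that lower signal; inconclusive = fit invalid, or curve flat with activity between -70 and -30; inactive = potency past limit, curve flat within ±30, or signal increasing.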

The molecules below were run against NAD-dependent protein deacylase sirtuin-5, mitochondrial (Homo sapiens) (UniProt Q9NXA8) (assay: blockers of sirtuin-5 peptide desuccinylation – biochemical, fluorescence imaging, cherry-pick, set 6, dose response (AID 720597;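 note: lower AMC signal can also come from blocking the trypsin step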)). Conditions: Purified SirT5, succinyl-peptide-AMC/trypsin fluorescence; series mostly up to 15 µM.
NAD-dependent protein deacylase sirtuin-5, mitochondrial (Homo sapiens), sequence (Q9NXA8 whole entry, looked up): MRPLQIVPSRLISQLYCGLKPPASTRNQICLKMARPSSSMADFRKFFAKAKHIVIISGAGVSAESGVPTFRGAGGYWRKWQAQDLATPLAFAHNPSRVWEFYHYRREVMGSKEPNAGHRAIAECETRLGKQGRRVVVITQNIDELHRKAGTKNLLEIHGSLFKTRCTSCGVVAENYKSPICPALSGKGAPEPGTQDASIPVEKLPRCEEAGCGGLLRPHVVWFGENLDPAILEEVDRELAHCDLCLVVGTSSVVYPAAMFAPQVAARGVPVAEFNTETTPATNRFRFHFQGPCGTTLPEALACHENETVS

outcome, inactive:
Cc1noc(C)c1NC(=O)N[C@@H]1C=C[C@@H](CC(=O)Nc2ccccc2)O[C@H]1CO
O=S(=O)(c1ccc(F)cc1)N1CCCCN2[C@@H](CO)[C@H](c3ccc(-c4ccccc4F)cc3)[C@@H]2C1
C[C@@H]1CCCCO[C@H](CN(C)C(=O)Cc2ccccc2)[C@@H](C)CN([C@H](C)CO)C(=O)c2cc(NS(=O)(=O)c3cn(C)cn3)ccc2O1
C[C@H](CO)N1C[C@H](C)[C@@H](CN(C)Cc2ccc(Cl)c(Cl)c2)Oc2ccc(NC(=O)CCC(F)(F)F)cc2CC1=O
C[C@H](CO)N1C[C@H](C)[C@H](CN(C)C(=O)Nc2cc(F)ccc2F)Oc2cc(/C=C/c3ccccc3)ccc2S1(=O)=O
CC(C)C#Cc1cnc2c(c1)C(=O)N([C@H](C)CO)C[C@H](C)[C@@H](CN(C)C(=O)CN1CCOCC1)O2
Cc1ccc(S(=O)(=O)Nc2ccc3c(c2)C(=O)N([C@@H](C)CO)C[C@H](C)[C@@H](CN(C)S(=O)(=O)c2ccc(F)cc2)OCCCC[C@@H](C)O3)cc1
CN(C)CCCNC(=O)C[C@H]1CC[C@H]2[C@@H](COC[C@H](O)CN2S(=O)(=O)c2ccc(F)cc2)O1
Cc1ccc(S(=O)(=O)N(C)C[C@H]2OCCCC[C@@H](C)Oc3ccc(NS(=O)(=O)c4ccc(Cl)cc4)cc3C(=O)N([C@H](C)CO)C[C@H]2C)cc1
CC(=O)N1CC(=O)N2[C@@H](CO)[C@H](c3ccc(-c4ccc(C(=O)N(C)C)cc4)cc3)[C@@H]2C1
